Screens: PubChem, National Center for Advancing Translational Sciences (NCATS)
ELG1 DNA repair: ELG1-dependent DNA repair inhibition; actives 2.3% (n = 330,000); Potency, µM (top dose mostly 46.1 µM), for inactives: at the highest dose activity change, negative = inhibition, actives largely listed as inhibitors; HEK293T ELG1-luciferase reporter, luminescence, 16 h; DNA damage induced by 5-fluorouridine; also: potency is read from the fitted curve at half-maximal effect; nearly all actives have a fitted effect of over 55% in size
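Overnight (16 hr) co-exposure of 2,000 cells/well to 5-fluorouridine and compound at 37 °C preceded detection. Luciferase was quantified via ONE-Glo luminescence; loss of signal denotes inhibition.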
IL-1B inflam inh: inhibitors of inflammasome signaling (IL-1 beta secretion) | activity change, % at 57.5 µM | THP-1 LPS/ATP IL-1B secretion, AlphaLISA, 16 h; stronger effect = lower value | AID 743279 | actives 4.7% (n = 360,000); in the data active = activity change below about -50%; inconclusive = mostly about -30% to -49%
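THP-1 cells pretreated 1 hr with compounds (up to 57.5 uM final), then stimulated with LPS (250 ng/mL final) plus ATP (1.25 mM final); secreted IL-1B measured by AlphaLISA after 16 hr, decreased signal indicating inhibition.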
TDP1 cell noCPT: qHTS for Inhibitors of human tyrosyl-DNA phosphodiesterase 1 (TDP1): qHTS in cells in absence of CPT. Potency, µM (highest dose often 46.2 µM), for inactives: at the highest dose activity change, negative = growth inhibition, usual class: inhibitors. actives 15% (n = 420,000). DT40 Tdp1-/- hTDP1 cells, no CPT, ATP luminescence, 48 h; also: potency is read from the fitted curve at half-maximal effect; nearly all actives have a fitted effect of over 55% in size
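Cells were dispensed at 400 per well, compounds added by pin tool, plates incubated ≥48 hr at 37 °C, then CellTiter-Glo added for 30 min at room temperature before luminescence reading. Line: DT40 Tdp1-/- complemented with hTDP1; camptothecin omitted.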
TDP1 cell CPT: DT40-hTDP1 cell growth loss with CPT. Potency, µM (doses to about 46.2 µM), for inactives: at the highest dose activity change, negative = growth inhibition, hits mostly inhibitors. actives 12% (n = 420,000). chicken DT40 Tdp1-/-;hTDP1 cells + 20 nM CPT, ATP luminescence, 48 h; also: potency is read from the fitted curve at half-maximal effect; nearly all actives have a fitted effect of over 55% in size
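Chicken DT40 Tdp1-/- cells complemented with human TDP1, 400 cells/well, exposed to compounds plus 20 nM camptothecin for at least 48 h at 37 C; viability read as ATP content by CellTiter-Glo luminescence.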
HT1080-NT tox: kills 2HG-producing HT-1080-NT fibrosarcoma cells; HT-1080-NT fibrosarcoma viability, CellTiter-Glo ATP luminescence, 48 h; Potency, µM (highest dose often 46.1 µM), for inactives: at the highest dose activity, negative = less viability, usual class: cytotoxic; actives 1.6% (n = 360,000); AID 686970;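 also: NT is the 2HG producing partner of a matched IDH1 knockdown line; potency is read from the fitted curve at half-maximal effect; 0% = DMSO-treated cells and -100% = media-only wells without cells; nearly all actives have a fitted effect of over 55% in size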
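Luminescent CellTiter-Glo readout after 48 hours of compound exposure at 37 degrees C defined viability of HT-1080-NT cells. Activity was normalized to DMSO wells and cell-free media wells; concentration-response curves were fitted and assigned curve classes.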
HT1080 IDH1KD tx: toxicity to HT-1080 IDH1 knockdown cells (counter line); HT-1080 IDH1 knockdown viability, ATP luminescence, 48 h; Potency, µM (series often up to 46.1 µM), without a hit: at the top dose activity, negative = toxicity, most hits filed as cytotoxic; actives 2% (n = 360,000); AID 686971;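 also: potency is read from the fitted curve at half-maximal effect; 0% = DMSO wells and -100% = cell-free medium wells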
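After a 2 h attachment period, IDH1KD HT-1080 cells took pin-transferred compound for 48 h at 37 °C; ATP-based luminescence after 10 min room-temperature reagent incubation reported viability.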
* marks the source's active call; other numbers are inactive results; i = inactive; u = inconclusive; x = no result shown; [ ] = another dose, or the depositor's remark. Only some compounds are listed: those with a hit (about 19% of all), similar ones and a draw of the others. Unless noted, calls follow the shape of the dose curve; as a rule, active = well fitted curve in the direction sought with a large enough effect; inconclusive = small, poorly fitted or top-dose-only effect, or another doubt; inactive = no such curve, though single readings can be large; an effect the other way counts as inactive or inconclusive. Unless noted, % is scaled to controls: 0 for no effect and ±100 for the full control effect.

SMILES	ELG1 DNA repair	IL-1B inflam inh	TDP1 cell noCPT	TDP1 cell CPT	HT1080-NT tox	HT1080 IDH1KD tx
COc1cc(C2c3c(oc4ccccc4c3=O)C(=O)N2c2nnc(C(C)C)s2)cc(OC)c1OC (stereo unspecified)	x	x	-23%	-4%	x	x
COc1ccc(Oc2c(Cl)cnn(-c3ccc(C)cc3)c2=O)cc1	6%	-114*	26µM*	u	u	-4%[9.24 µM]
Cc1cccc(C)c1OC(=O)CN1C(=O)c2ccccc2C1=O	12%	11	-2%	-5%	3%	2%
COc1ccc(CN2C(=O)NC3(CCCCCC3)C2=O)cc1F	-1%	5	15µM*	16µM*	10%	8%
CCn1nc(C)c(NC(=O)c2cnn3c(C(F)F)cc(-c4ccccc4)nc23)c1C	-28%	0	u	u	-4%	-2%
Cc1noc(C)c1CSCC(=O)Nc1cc(C(F)(F)F)ccc1N1CCCCC1	u	-7	16µM*	18µM*	-3%	-12%
O=C(O)c1ccc(-c2sc(Nc3ccccc3)n[n+]2-c2ccc(F)cc2)cc1	-28%	31	-8%	-1%	0%	-2%
CCN(CC)C(=O)c1sc(NC(=O)c2ccc(C)c([N+](=O)[O-])c2)c(C#N)c1C	-27%	8	21µM*	u	-14%	-13%
COc1ccccc1CNC(=O)Cn1c(=O)c2cccn2c2cccnc21	-1%	0	-18%	-21%	0%	1%
CCOc1ccc(S(=O)(=O)N(CC)CC)cc1NC(=O)c1ccc(N2CCCC2=O)cc1	-10%	-24	u	u	4%	1%
COc1cc(-c2noc(C)c2C(=O)NCC[C@@H]2CCCN2C)cc(OC)c1OC	14%	-5	-10%	-5%	-1%	-3%
CCOc1cc(N2CCOCC2)c(OCC)cc1NC(=O)COC(=O)c1ccccc1C	u	2	u	u	12%	7%
COc1ccc(S(=O)(=O)N2CCCCC2)cc1NC(=O)c1ccc2c(c1)OCO2	-4%	0	15µM*	u	-4%	-2%
CCOC(=O)C1=C(CCl)NC(=O)NC1c1ccc2c(c1)OCO2 (stereo unspecified)	u	-100*	2.6µM*	15µM*	u	u
COc1ccccc1-n1c(C)cc(/C=C2\C(=N)N3N=C(CC(=O)N4CCOCC4)SC3=NC2=O)c1C	-6%	9	u	18µM*	-10%	-9%
COC(=O)[C@]12CCCCC=C1N(CCc1ccc(OC)c(OC)c1)C(=O)[C@H](CC(=O)NCc1ccccc1)C2	x	2	21µM*	u	8%	4%
CC(OC(=O)Cn1nnc2ccccc21)C(=O)NC1CCCC1 (stereo unspecified)	10%	18	-4%	16%	7%	6%
COC(=O)[C@H]1C[C@H](OC(=O)NCc2ccc(OC)c(OC)c2)[C@@]2(O)CN(S(=O)(=O)c3ccc(C)cc3)CC2[C@H]1C(=O)OC (stereo partly specified)	x	-5	u	-14%	2%	6%
COc1ccc(NC(=O)c2cc3ccccn3n2)cc1	u	13	-6%	-13%	-6%	-15%
c1ccc(-c2nnc3oc(-c4cccs4)nn23)cc1	x	-104*	12µM*	23µM*	7%	-2%
COc1ccccc1C1CC(=O)NC(C)=C1C(=O)OCC1CCCO1 (stereo unspecified)	3%	17	-19%	-19%	12%	9%
CCOC(=O)c1sc(NC(=O)CSc2nc(C)cc(C)n2)c(C#N)c1C	-13%	31	-27%	u	-13%	-8%
CCCNC(=O)C1(C)CCCN(Cc2ccc(-c3ccccc3)cc2)C1 (stereo unspecified)	x	u	5.8µM*	6.5µM*	u	u
COc1ccc(N2CCN(CCCNC(=O)c3cc(Nc4ccccc4OC)nc4ccccc34)CC2)cc1	x	x	u	23µM*	x	x
Fc1ccc(NC(=S)Nc2ccc(Cl)cc2)cc1	u	-23	23µM*	u	u	-11%
SMILES	ELG1 DNA repair	IL-1B inflam inh	TDP1 cell noCPT	TDP1 cell CPT	HT1080-NT tox	HT1080 IDH1KD tx
CCCn1c(NCc2c[nH]c3ccccc23)nc2ccccc21	24%	-52*	u	u	-2%	-9%
C=CCS(=O)(=O)c1nc2ccccc2s1	u	-115*	21µM*	16µM*	-9%	-5%
CN1CCN(CC(=O)Nc2nc3ccccc3s2)CC1	u	-7	-23%	-1%	-3%	-1%
COCCN1CCN(Cc2ccc(C(=O)NC(C)C)cc2)C(=O)C1=O	x	x	0%	-14%	x	x
COc1ccc(NN=Nc2nc3c([nH]2)c(=O)n(C)c(=O)n3C)cc1	u	28	u	21µM*	-12%	-11%
Cc1ccccc1CSc1nn2c(=O)c(C)nnc2s1	u	-26	4%	0%	7%	2%
N#C/C(=C\c1ccc(O)cc1)C(=O)N1CCCC1	u	-9	-9%	-5%	8%	8%
Cc1ccc(Sc2c(C)nn(C(=O)COc3ccc(F)cc3)c2C)cc1	x	x	-2%	-2%	x	x
CCC(Sc1nc2sc(C(=O)OC)c(C)c2c(=O)n1N)C(=O)N(CC)CC (stereo unspecified)	4%	9	13µM*	u	4%	6%
COc1ccc(Nc2cc(C(=O)NCCCN3CCOCC3)c3ccccc3n2)c(OC)c1	-21%	-2	-25%	-4%	-11%	-6%
CN(C)CC/C=C1/c2cc(F)ccc2CSc2ccc(F)cc21	-10%	-14	-7%	u	-10%	-7%
O=C(Cc1coc2cc3c(cc12)CCC3)NCC1(N2CCCCC2)CCCCC1	3%	-82*	u	u	u	u
CC(C)CC(N)c1csc(Nc2ccc(C(=O)NCCO)cc2)n1 (stereo unspecified)	x	23	u	u	u	29%
CCOC(=O)N1CCN(C(=O)c2ccc(Cn3c(=S)[nH]c4cc(OCC)c(OCC)cc4c3=O)cc2)CC1	u	10	9.2µM*	10µM*	15%	14%
Cc1csc(SCC(=O)Nc2ccc(S(=O)(=O)N3CCCC3)cc2)n1	u	5	-20%	18µM*	-5%	-12%
COc1cc(CNCC(C)C)cc(Br)c1OCC(=O)Nc1ccccc1	-17%	-7	u	u	-23%	-26%
O=C(Nc1ccc(F)c(Cl)c1)N1CCN2CCCCC2C1 (stereo unspecified)	x	x	0%	5%	x	x
